Experiment [1] relates to Vero E6 infected with SARS-CoV-2. Kind of experiment: morphology score (similarity to uninfected cells); higher = more like uninfected cells. The note with it: 24 h.
The test system is the same in experiment [2]. Kind of experiment: SARS-CoV-2 infection rate relative to infected DMSO; higher = more infection, active = 60 or less. To be noted: 24 h.

SMILES strings stand for the structures.

`CC(=O)O[C@H]1C[C@H](O[C@H]2[C@@H](O)C[C@H](O[C@H]3[C@@H](O)C[C@H](O[C@H]4CC[C@@]5(C)[C@H](CC[C@@H]6[C@@H]5C[C@@H](O)[C@]5(C)[C@@H](C7=CC(=O)OC7)CC[C@]65O)C4)O[C@@H]3C)O[C@@H]2C)O[C@H](C)[C@H]1O[C@@H]1O[C@H](CO)[C@@H](O)[C@H](O)[C@H]1O` [lanatoside-C] (0.833333 µM): the morphology score in experiment [1] was -0.0895. For the same compound, in experiment [2], the SARS-CoV-2 infection rate was 102% (inactive).

Compound `Cc1ccc(NC(=O)c2cccc(N(C)C)c2)cc1NC(=O)c1ccc(O)cc1` (10 µM) gave a morphology score in experiment [1] of -0.0598. In addition, the SARS-CoV-2 infection rate in experiment [2] was 97.5% (inactive).

In the case of `CCn1c(N)c(C(=O)NC)c(=O)c2ccc(C#C[C@@](C)(O)COC)nc21` (10 µM), the morphology score in experiment [1] came out at 0.464. Also, in experiment [2], the SARS-CoV-2 infection rate was 92% (inactive).

`CCC(=O)OCC(=O)[C@@]1(OC(=O)CC)[C@H](C)C[C@H]2[C@H]3[C@H]([C@@H](O)C[C@@]21C)[C@@]1(C)C=CC(=O)C=C1C[C@H]3Cl` [alclometasone-dipropionate] (10 µM) gave a morphology score in experiment [1] of 0.139. Moreover, the SARS-CoV-2 infection rate in experiment [2] is 98% (inactive).

Compound `COc1ccc(CCO[C@@H]2CCCC[C@H]2N2CC[C@@H](O)C2)cc1OC` [vernakalant] (10 µM) registered a morphology score in experiment [1] of 0.109. Moreover, the SARS-CoV-2 infection rate in experiment [2] was 110% (inactive).

In the case of `COc1ccc(C2CNC(=O)NC2)cc1O[C@H]1C[C@@H]2CC[C@H]1C2` [atizoram] (10 µM), in experiment [1], the morphology score worked out at 0.369. For the same compound, in experiment [2], the SARS-CoV-2 infection rate was 93.5% (inactive).

Turning to `Cn1ncc(Cl)c1-c1cc(C(=O)N[C@H](CN)Cc2ccc(F)c(F)c2)oc1Cl` [uprosertib] (10 µM), the morphology score in experiment [1] is 0.441. Moreover, in experiment [2], the SARS-CoV-2 infection rate was 96.5% (inactive).

Compound `O=C(O)/C=C1\CCCc2ccccc2[C@H]1O` (racemic) (10 µM) gave a morphology score in experiment [1] of 0.0116. Further, the SARS-CoV-2 infection rate in experiment [2] is 100% (inactive).

Regarding `Cc1cccc(C)c1NC(=O)c1ccccc1C(=O)O` [ftaxilide] (10 µM), in experiment [1], the morphology score is -0.12. Moreover, in experiment [2], the SARS-CoV-2 infection rate is 106% (inactive).

In turn, `c1ccc(C(O[C@@H]2CCCN(CCc3ccc4c(c3)OCO4)C2)c2ccccc2)cc1` [zamifenacin] (10 µM) came in with a morphology score in experiment [1] of 0.152. The SARS-CoV-2 infection rate in experiment [2] was 96% (inactive).

The compound `COc1cccc([C@@H](C)NCCCc2ccccc2Cl)c1` [tecalcet] (10 µM) had a morphology score in experiment [1] of 0.534. In addition, in experiment [2], the SARS-CoV-2 infection rate was 50.5% (active).

Turning to `Clc1cccc2c1CN(C1=NCCN1)C2` (10 µM), the morphology score in experiment [1] amounted to 0.132. For the same compound, in experiment [2], the SARS-CoV-2 infection rate was 93.5% (inactive).

In turn, `COC(=O)c1ccccc1O` [methyl-salicylate] (10 µM) came in with a morphology score in experiment [1] of -0.162. For the same compound, the SARS-CoV-2 infection rate in experiment [2] was 110% (inactive).

`CC(C)NC[C@@H](O)COc1ccccc1-n1cccc1` (racemic) [isamoltane] (10 µM): in experiment [1], the morphology score was -0.204. The SARS-CoV-2 infection rate in experiment [2] is 114% (inactive).

`Cc1ccc(S(=O)(=O)NCl)cc1` [chloramine-T] (10 µM) gave a morphology score in experiment [1] of 0.043. Further, the SARS-CoV-2 infection rate in experiment [2] was 104% (inactive).

As to `Cc1cccc(C)c1NC1=NCCCS1` [xylazine] (10 µM), in experiment [1], the morphology score stood at 0.241. Moreover, the SARS-CoV-2 infection rate in experiment [2] was 108% (inactive).

Consider `CC(=O)[C@]1(N)Cc2c(O)c3c(c(O)c2[C@@H](O[C@H]2C[C@H](O)[C@H](O)CO2)C1)C(=O)c1ccccc1C3=O` [amrubicin] (0.833333 µM), for which, in experiment [1], the morphology score worked out at 0.065. In experiment [2], the SARS-CoV-2 infection rate is 92.5% (inactive).

With `CCOC(=O)[C@@H](C)Oc1ccc(Oc2nc3ccc(Cl)cc3o2)cc1` [fenoxaprop-p-ethyl] (10 µM), in experiment [1], the morphology score is -0.0825. For the same compound, the SARS-CoV-2 infection rate in experiment [2] is 106% (inactive).

With `CCCC(O)C(CC)CO` (configuration not stated) [2-ethyl-1,3-hexanediol] (0.833333 µM), the morphology score in experiment [1] is -0.095. In addition, the SARS-CoV-2 infection rate in experiment [2] was 116% (inactive).

In the case of `C[C@H](N)[C@H](O)c1ccc(O)c(O)c1` [levonordefrin] (10 µM), in experiment [1], the morphology score worked out at 0.0723. Further, in experiment [2], the SARS-CoV-2 infection rate is 94.5% (inactive).

In experiment [1], `C[C@H]1C[C@@H]2[C@H]([C@@H](O)C[C@@]3(C)[C@H]2CC[C@]3(O)C(=O)COC(=O)CCC(=O)O)[C@@]2(C)C=CC(=O)C=C12` [methylprednisolone-sodium-succinate] (10 µM) came in with a morphology score of -0.0168. Moreover, the SARS-CoV-2 infection rate in experiment [2] was 102% (inactive).

As to `O=c1[nH]c2ccccc2n1CCCN1CCN(C(c2ccccc2)c2ccccc2)CC1` [oxatomide] (10 µM), the morphology score in experiment [1] is -0.0451. Moreover, the SARS-CoV-2 infection rate in experiment [2] is 106% (inactive).

In turn, `CCCCCCCCCCCC1=C(O)C(=O)C=C(O)C1=O` [embelin] (10 µM) gave a morphology score in experiment [1] of -0.0413. Besides, in experiment [2], the SARS-CoV-2 infection rate is 106% (inactive).

In turn, `CCCS(=O)(=O)Nc1ccc(F)c(C(=O)c2c[nH]c3ncc(-c4ccc(Cl)cc4)cc23)c1F` [vemurafenib] (10 µM) gave a morphology score in experiment [1] of 0.25. For the same compound, the SARS-CoV-2 infection rate in experiment [2] is 85.5% (inactive).

For `N#Cc1ccc(-c2csc(NN=C3CCCC3)n2)cc1` [remodelin] (10 µM), the morphology score in experiment [1] is 0.0343. In experiment [2], the SARS-CoV-2 infection rate was 100% (inactive).

In experiment [1], `Cc1ccc(NC(=O)C2(c3ccc4c(c3)OC(F)(F)O4)CC2)nc1-c1cccc(C(=O)O)c1` [lumacaftor] (10 µM) gave a morphology score of 0.0696. In addition, the SARS-CoV-2 infection rate in experiment [2] was 114% (inactive).

The record behind these values is the supplement of paper PMC13380429.
